Screening results from PubChem.
Rows were chosen to be rich in hits. Some 21% of all compounds tested hit in one or more screens of this group.
Pf growth 48h = inhibits P. falciparum growth in the first generation, 48 h; 5.9% of 310,000 active; P. falciparum luciferase growth in erythrocytes, 48 h; Potency, µM (doses to about 28.7 µM), without a hit: at the top dose activity change, negative = inhibition, usual class: inhibitors; AID 504832; further: potency means the concentration at half of the fitted maximal effect; on the % scale 0 is the no-effect control and ±100 the full control effect
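Cell-based growth assay: transgenic P. falciparum expressing firefly luciferase, cultured in red cells within RPMI 1640 containing 0.5% w/v Albumax, 24 mM bicarbonate and gentamycin. A drop in luciferase activity indicates inhibition.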
CHX counter = affects cycloheximide protein synthesis inhibition readout, counter-screen; cell reporter, cycloheximide protein synthesis inhibition counterscreen; max response, %; 12% of 300,000 active; AID 2314; in the data active means max response mostly above about 13%, no sharp cut-off; inactive means mostly below about 14%; further: read at 38.3 µM for the half of the compounds with a filed dose; 0% is about no effect
Pf growth 96h = P. falciparum growth inhibition at 96 hour, primary screen for plastid delayed-death inhibitors; AID 504834; 6.9% of 320,000 active; Potency, µM (series often up to 28.7 µM), for the others: at the highest dose activity change, negative = inhibition, hits mostly inhibitors; P. falciparum luciferase reporter growth, 96 h; further: potency means the concentration at half of the fitted maximal effect; on the % scale 0 is the no-effect control and ±100 the full control effect
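Two parasite generations (96 h, 37 C, 5% CO2) of compound exposure in infected erythrocytes (0.05% parasitemia, 2% hematocrit). Luciferase-reporter P. falciparum; decreased luminescence indicates inhibited growth, aimed at apicoplast-acting delayed death.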
AMA1 RON2 block = inhibitors of Plasmodium falciparum AMA1-RON2 interaction; AlphaScreen AMA1-biotinylated RON2 peptide binding; 0.2% of 360,000 active; Potency, µM (highest dose often 58.2 µM), for inactives: at the top dose activity change, negative = inhibition, hits mostly inhibitors;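 further: potency means the concentration at half of the fitted maximal effect; 0% = vehicle wells and -100% = peptide control; nearly all actives have a fitted effect of over 45% in size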
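AMA1 (3D7) with his tag at 25 nM final met compounds first, then biotinylated RON2 peptide at 25 nM; detection used donor plus acceptor beads, 10 µg/mL apiece, read by AlphaScreen after 30 min at room temperature.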
Shiga inhibitor = inhibitors of Shiga toxin in Vero cells | Vero cells, Shiga toxin protein synthesis inhibition reporter | inhibition, % at 38.7 µM | 9.2% of 290,000 active; in the data active means inhibition mostly above about 28%, no sharp cut-off; inactive means mostly below about 43%; further: 0% is about no effect
HCV inh = inhibitors of hepatitis C virus infection; Potency, µM (top dose mostly 41.8 µM), for the others: top-dose activity change, negative = inhibition, hits mostly inhibitors; AID 651820; 3.4% of 340,000 active; Huh7.5.1 HCVcc-Cre infection, luciferase reporter, 44 h; further: potency means the concentration at half of the fitted maximal effect; on the % scale 0 is the no-effect control and ±100 the full control effect
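Luciferase read-out (15 sec integration) after a 15 min room-temperature substrate step quantifies HCVcc-Cre infection. Cells, 1,000 per well, had compound added 4 h post-plating, then virus at ~0.5 moi, and were cultured 44 h.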
Active calls of the source: *; u = inconclusive; x = not tested or not shown; [ ] = dose if it differs, or a comment. Unless noted, the call rests on the fitted dose curve; in most records, active means well fitted curve in the direction sought with a large enough effect; inconclusive means small, poorly fitted or top-dose-only effect, or another doubt; inactive means no such curve, though single readings can be large; an effect the other way counts as inactive or inconclusive.

SMILES	Pf growth 48h	CHX counter	Pf growth 96h	AMA1 RON2 block	Shiga inhibitor	HCV inh
O=C(Cc1ccccc1)NCC(=O)N1CCCCC1	17%	21	u	-9%	2	0%
O=C(CNC(=O)c1ccc(Cl)c([N+](=O)[O-])c1)OCN1C(=O)c2ccccc2C1=O	49%	x	35%	6%	x	17%
CCN(CC)c1ccc(C2C3CCCCC3(O)CCN2C(=O)c2cccs2)cc1 (stereo unspecified)	u	5	12µM*	-14%[2.32 µM]	13	3%
COc1cc(/C=N/NC(=O)c2cccc3ccccc23)cc(OC)c1O	-24%	1	u	20%	17	6%
CC1CC(C(F)(F)F)n2nc(C(=O)O)cc2N1 (stereo unspecified)	4%	-2	x	6%	-22	13%
COCCn1c(C)nnc1SCC(=O)NNC(=O)c1ccc(Cl)cc1	14%	-5	16%	7%	-13	0%
CC1(C(=O)Nc2ccc3c(c2)OCCO3)CN(S(C)(=O)=O)CC(=O)N1CCc1ccccc1F (stereo unspecified)	x	x	x	-6%	x	x
COc1ccc(C(=S)Nc2ccc(N(C)C)cc2)cc1	216%	37*	x	-13%	78*	-3%
COCCN(C(=S)Nc1ccccc1C)C(C)c1ccco1 (stereo unspecified)	9%	-2	0%	-9%	15	12%
O=C(COc1ccccc1)N=C1SC2CS(=O)(=O)CC2N1c1ccccc1 (stereo unspecified)	14%	-2	0%	-3%	-6	13%
CN(c1ccc(Br)cc1)S(=O)(=O)c1ccc2[nH]cc(C(=O)NCCN3CCOCC3)c(=O)c2c1	u	0	u	18%	-7	-3%
C=CCN(Cc1ccc(OC)c(OC)c1)C(=O)c1cc2cc(F)ccc2[nH]1	u	-1	u	-4%	36	u
CCCCNS(=O)(=O)c1ccc(NC(=O)C(Sc2ccccc2)c2ccccc2)cc1 (stereo unspecified)	10µM*	6	u	-15%	-1	u
CC(NC(=O)c1ccc(N(C)C)cc1)C1CC2CCC1C2 (stereo unspecified)	3%	14*	x	0%	106	18%
COc1ccccc1N(C)S(=O)(=O)c1ccc(C(=O)NCc2ccccc2CN2CCCC2)cc1	x	x	x	0%	x	u
O=C1c2cccc3c(N4CCCCC4)ccc(c23)C(=O)N1CCO	13%	42*	u	-17%	76	u
O=C(c1cc(-c2ccco2)nc2ccccc12)N1CCN(c2ccc(F)cc2)CC1	u	33*	13µM*	u	78*	u
COc1cccc(NC(=O)Cn2c(-c3cncs3)nc3ccccc32)c1	u	-1	u	-12%	-1	13%
COc1ccccc1C1(O)CCN(CC(=O)Nc2nc(-c3ccccc3)cs2)CC1	-2%	1	-19%	21%	17	10µM*
O=C(COc1cccc(Cl)c1Cl)NC1CC1	x	x	x	16%	x	-17%
Cc1ccc2oc(=O)c3cc(C(=O)NCCCN4CCc5ccccc5C4)sc3c2c1	-17%	-2	12µM*	-9%	-14	-20%
O=C(CNC(=O)N1CC(=O)Nc2ccccc21)Nc1ccc(F)c(Cl)c1	21%	-3	36%	-9%	-6	0%
Oc1ccc(CN2CCCCC2)c2cccnc12	u	-3	-1%	-95%	1	6.3µM*
Cc1ccc2nc(-c3ccccc3)cc(C(=O)Nc3cccnc3)c2c1	2.1µM*	x	1.7µM*	13%[11.6 µM]	x	2%
Cc1nc(NCCCn2ccnc2)c2ccccc2n1	x	-2	1%	-1%	-6	-9%
SMILES	Pf growth 48h	CHX counter	Pf growth 96h	AMA1 RON2 block	Shiga inhibitor	HCV inh
O=C(NNC(=O)c1sc2cccc(Cl)c2c1Cl)NC1CCCCC1	-9%	-4	-7%	103%	-7	0%
Cc1nc2cc(Cl)c(Cl)cc2n1-c1ccccn1	-24%	x	88%	3%	x	u
COc1cccc(CNc2ccc(S(N)(=O)=O)cc2)c1OCc1ccccc1F	1%	-5	10%	-3%[2.32 µM]	-1	u
O=C(CSc1ccc2nnc(-c3ccccn3)n2n1)Nc1ccc2c(c1)OCCO2	x	-5	u	5%	-13	1%
CC(C)(O)C#Cc1ccc(C(=O)NCc2ccccc2F)cc1	46%	9	-24%	-4%	29	-6%
CCOc1c(Br)cc(CNc2ccc3c(c2)OCCO3)cc1OC	x	49*	0.83µM*	u	97*	u
CCc1cc2c(=O)c(-c3cnn(-c4ccccc4)c3)c(C)oc2c(CN2CCCCC2)c1O	15µM*	14	47%	-2%	11	u
O=C(NCc1cccnc1)c1ccc(-c2ccccc2[N+](=O)[O-])o1	15%	11	37%	2%	40*	-6%
Cc1ccc(CNC(=O)CCSCc2ccccc2C)cc1	u	-4	0%	-8%	-7	8%
NNC(=O)/C(=N/Nc1ccccc1)S(=O)(=O)c1ccc(Cl)cc1	9.3µM*	-5	12µM*	39%[2.32 µM]	-14	10µM*
CCOC(=O)c1c(NC(=S)N2CCCCC2)sc2c1CCN(C(=O)OCC)C2	u	1	u	0%	4	-69%
CCN(CC)c1ccc(C(=O)O)cc1	0%	-2	75%	0%	-10	18%
Cc1cc(O)c(C(C)C)cc1NC(=O)Nc1cccc2ccccc12	10µM*	-2	u	10%	18	u
Cc1cnc(NC(=O)Cc2cccs2)s1	94%	21*	7%	5%	50	-10%
Cc1ccc(CCNS(=O)(=O)c2cc(Br)cnc2N)cc1	13%	-1	u	-8%	-5	13%
O=C(NCC(=O)N1CCC2(CC1)NCCc1[nH]cnc12)c1ccc2ccccc2c1	6%	13	-1%	-3%	25	10%
CCOC(=O)Nc1ccc2c(c1)N(C(=O)CN)c1ccccc1CC2	12µM*	-1	u	58%	-4	u
COc1ccc(-c2csc3ncnc(N4CCN(c5cccc(Cl)c5)CC4)c23)cc1	u	-1	7.4µM*	-21%	-8	u
O=C(/C=C/c1ccccc1)NCc1ccco1	51%	30*	-12%	-13%	69*	9%
CCOC(=O)C1=C(C)NC(C)=C(C(=O)OCC)C1C(=O)OCC(=O)N1CCOCC1	x	x	x	0%	x	-13%
